The target in experiment [1] is T1, Mitogen-activated protein kinase kinase kinase 5 (Homo sapiens) (UniProt Q99683).
T1 sequence (whole entry): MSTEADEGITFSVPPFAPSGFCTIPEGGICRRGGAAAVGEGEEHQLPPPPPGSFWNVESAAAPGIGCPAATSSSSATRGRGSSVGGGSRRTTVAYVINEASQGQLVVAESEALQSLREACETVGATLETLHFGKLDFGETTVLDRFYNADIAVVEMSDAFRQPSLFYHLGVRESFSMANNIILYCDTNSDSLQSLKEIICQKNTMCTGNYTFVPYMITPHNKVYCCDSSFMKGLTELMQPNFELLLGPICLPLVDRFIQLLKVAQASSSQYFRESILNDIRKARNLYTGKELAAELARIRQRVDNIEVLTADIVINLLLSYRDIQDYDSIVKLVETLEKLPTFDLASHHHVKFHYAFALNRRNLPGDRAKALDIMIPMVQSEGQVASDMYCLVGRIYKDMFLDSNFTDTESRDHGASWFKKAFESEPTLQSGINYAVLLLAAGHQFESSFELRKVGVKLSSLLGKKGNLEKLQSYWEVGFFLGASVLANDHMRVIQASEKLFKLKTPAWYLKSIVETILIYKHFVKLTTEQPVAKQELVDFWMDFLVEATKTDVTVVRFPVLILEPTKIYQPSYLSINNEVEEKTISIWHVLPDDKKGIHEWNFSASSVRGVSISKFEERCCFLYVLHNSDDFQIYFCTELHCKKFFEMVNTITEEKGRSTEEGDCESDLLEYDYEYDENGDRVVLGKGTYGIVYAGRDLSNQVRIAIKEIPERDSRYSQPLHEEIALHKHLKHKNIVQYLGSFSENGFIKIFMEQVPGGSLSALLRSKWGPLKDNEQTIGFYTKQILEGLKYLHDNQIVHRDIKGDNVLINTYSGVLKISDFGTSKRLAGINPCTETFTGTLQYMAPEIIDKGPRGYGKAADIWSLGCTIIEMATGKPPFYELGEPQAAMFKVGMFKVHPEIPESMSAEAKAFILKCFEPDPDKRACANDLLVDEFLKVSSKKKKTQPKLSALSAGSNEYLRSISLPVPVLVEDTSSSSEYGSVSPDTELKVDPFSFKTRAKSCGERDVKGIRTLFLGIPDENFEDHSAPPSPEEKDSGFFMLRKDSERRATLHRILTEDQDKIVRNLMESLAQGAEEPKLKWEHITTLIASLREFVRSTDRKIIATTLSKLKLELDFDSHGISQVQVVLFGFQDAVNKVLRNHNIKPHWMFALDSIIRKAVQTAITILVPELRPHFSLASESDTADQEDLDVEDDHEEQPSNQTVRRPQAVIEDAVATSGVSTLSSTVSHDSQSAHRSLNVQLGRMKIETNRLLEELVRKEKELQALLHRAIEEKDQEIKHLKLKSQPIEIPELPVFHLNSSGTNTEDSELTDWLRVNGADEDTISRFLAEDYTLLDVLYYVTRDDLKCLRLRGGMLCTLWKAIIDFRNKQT
To be noted: at 10 µM.

Experiment [2] addresses Tyrosine-protein kinase ABL2 (Homo sapiens) (UniProt P42684). Conditions: at 1 µM; call rule not given here.
Experiment [3] has the same target. To be noted: at 10 µM.
Experiment [4] deals with Aurora kinase B (Homo sapiens) (UniProt Q96GD4). Conditions: at 1 µM.
Experiment [5] has the same target. Conditions: at 10 µM.
Experiment [6] concerns the target T2, Aurora kinase C (Homo sapiens) (UniProt Q9UQB9).
T2 sequence (whole entry): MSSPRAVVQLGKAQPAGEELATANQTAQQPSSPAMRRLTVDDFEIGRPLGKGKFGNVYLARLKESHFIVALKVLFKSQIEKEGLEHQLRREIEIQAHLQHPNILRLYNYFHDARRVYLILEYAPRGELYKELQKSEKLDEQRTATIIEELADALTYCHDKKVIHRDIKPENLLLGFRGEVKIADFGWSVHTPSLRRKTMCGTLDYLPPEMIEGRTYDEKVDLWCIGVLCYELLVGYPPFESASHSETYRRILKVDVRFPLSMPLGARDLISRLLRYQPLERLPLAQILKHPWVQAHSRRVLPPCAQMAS
Conditions: at 1 µM.

Experiment [7] concerns the target T2, Aurora kinase C (Homo sapiens). Conditions: at 10 µM.
Experiment [8] addresses Tyrosine-protein kinase receptor UFO (Homo sapiens) (UniProt P30530). Conditions: at 1 µM.
Experiment [9] has the same target. To be noted: at 10 µM.
Experiment [10] addresses Protein-tyrosine kinase 6 (Homo sapiens) (UniProt Q13882). To be noted: at 1 µM.
Experiment [11] has the same target. Conditions: at 10 µM.
The target in experiment [12] is Tyrosine-protein kinase Blk (Homo sapiens) (UniProt P51451). To be noted: at 1 µM.
Experiment [13] shares this target. Conditions: at 10 µM.
The target of experiment [14] is T3, Aurora kinase A (Homo sapiens) (UniProt O14965).
T3 sequence (whole entry): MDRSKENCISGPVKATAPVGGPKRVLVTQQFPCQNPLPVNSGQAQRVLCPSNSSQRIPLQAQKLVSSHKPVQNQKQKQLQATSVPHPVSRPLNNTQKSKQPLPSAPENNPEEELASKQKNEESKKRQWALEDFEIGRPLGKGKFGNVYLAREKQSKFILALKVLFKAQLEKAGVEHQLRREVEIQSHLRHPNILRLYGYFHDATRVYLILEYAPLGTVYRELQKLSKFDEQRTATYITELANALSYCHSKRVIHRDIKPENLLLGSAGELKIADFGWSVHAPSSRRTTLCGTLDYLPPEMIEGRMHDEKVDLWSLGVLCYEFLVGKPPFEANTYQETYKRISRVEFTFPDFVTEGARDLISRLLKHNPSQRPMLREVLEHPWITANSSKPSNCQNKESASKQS
Conditions: at 1 µM.

The target of experiment [15] is T3, Aurora kinase A (Homo sapiens). To be noted: at 10 µM.
Experiment [16] has as its target Tyrosine-protein kinase BTK (Homo sapiens) (UniProt Q06187). Conditions: at 1 µM.
For experiment [17] the target is unchanged. To be noted: at 10 µM.
For experiment [18], the target named is T4, Protein kinase C zeta type (Homo sapiens) (UniProt Q05513).
T4 sequence (whole entry): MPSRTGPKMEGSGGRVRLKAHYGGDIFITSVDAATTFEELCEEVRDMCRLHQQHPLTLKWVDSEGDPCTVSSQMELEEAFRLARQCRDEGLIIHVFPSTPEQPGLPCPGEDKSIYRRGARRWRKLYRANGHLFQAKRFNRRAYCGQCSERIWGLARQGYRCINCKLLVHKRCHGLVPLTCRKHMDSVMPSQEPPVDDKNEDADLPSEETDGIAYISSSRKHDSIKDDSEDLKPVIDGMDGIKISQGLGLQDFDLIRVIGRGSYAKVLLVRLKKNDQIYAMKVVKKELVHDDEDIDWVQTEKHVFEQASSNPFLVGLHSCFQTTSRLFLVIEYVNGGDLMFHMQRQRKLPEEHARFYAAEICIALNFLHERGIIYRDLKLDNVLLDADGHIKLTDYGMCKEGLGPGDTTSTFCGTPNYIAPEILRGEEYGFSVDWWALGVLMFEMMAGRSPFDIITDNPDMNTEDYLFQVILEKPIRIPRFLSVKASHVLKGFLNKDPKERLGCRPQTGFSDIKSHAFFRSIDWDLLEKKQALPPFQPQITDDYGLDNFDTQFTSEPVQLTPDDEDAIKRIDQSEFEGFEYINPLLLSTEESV
Conditions: at 1 µM.

Experiment [19] deals with Tyrosine-protein kinase ABL1 (Homo sapiens) (UniProt P00519). To be noted: at 1 µM.
Experiment [20] shares this target. Conditions: at 10 µM.

The values below come from ChEMBL document CHEMBL2218924, “A broad activity screen in support of a chemogenomic map for kinase signalling research and drug discovery” (Biochem J, 2013).

The structures appear in SMILES notation.

Sequence of Tyrosine-protein kinase receptor UFO (Homo sapiens) (P30530 whole entry): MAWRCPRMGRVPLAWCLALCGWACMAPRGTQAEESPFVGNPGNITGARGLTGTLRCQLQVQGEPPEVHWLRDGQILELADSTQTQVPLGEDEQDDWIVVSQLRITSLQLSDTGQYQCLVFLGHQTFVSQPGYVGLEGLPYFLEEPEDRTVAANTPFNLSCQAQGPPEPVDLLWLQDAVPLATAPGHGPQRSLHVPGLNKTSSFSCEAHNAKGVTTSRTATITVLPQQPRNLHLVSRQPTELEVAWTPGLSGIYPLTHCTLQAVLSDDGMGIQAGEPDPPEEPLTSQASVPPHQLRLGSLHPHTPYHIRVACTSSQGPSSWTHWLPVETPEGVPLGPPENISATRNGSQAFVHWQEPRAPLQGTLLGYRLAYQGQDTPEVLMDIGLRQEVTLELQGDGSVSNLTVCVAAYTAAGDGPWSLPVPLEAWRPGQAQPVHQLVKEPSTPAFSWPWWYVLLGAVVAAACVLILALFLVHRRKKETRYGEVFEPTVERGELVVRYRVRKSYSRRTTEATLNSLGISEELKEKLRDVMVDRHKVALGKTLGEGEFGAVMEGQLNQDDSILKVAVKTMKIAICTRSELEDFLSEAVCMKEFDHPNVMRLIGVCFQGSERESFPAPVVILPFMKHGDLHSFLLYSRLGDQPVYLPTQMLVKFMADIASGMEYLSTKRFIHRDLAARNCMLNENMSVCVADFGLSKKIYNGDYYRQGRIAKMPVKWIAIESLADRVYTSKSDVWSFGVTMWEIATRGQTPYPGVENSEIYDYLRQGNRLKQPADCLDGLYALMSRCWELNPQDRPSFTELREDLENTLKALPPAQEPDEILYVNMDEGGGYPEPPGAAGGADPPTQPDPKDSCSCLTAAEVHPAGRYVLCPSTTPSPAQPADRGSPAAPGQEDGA
Sequence of Protein-tyrosine kinase 6 (Homo sapiens) (Q13882 whole entry, looked up): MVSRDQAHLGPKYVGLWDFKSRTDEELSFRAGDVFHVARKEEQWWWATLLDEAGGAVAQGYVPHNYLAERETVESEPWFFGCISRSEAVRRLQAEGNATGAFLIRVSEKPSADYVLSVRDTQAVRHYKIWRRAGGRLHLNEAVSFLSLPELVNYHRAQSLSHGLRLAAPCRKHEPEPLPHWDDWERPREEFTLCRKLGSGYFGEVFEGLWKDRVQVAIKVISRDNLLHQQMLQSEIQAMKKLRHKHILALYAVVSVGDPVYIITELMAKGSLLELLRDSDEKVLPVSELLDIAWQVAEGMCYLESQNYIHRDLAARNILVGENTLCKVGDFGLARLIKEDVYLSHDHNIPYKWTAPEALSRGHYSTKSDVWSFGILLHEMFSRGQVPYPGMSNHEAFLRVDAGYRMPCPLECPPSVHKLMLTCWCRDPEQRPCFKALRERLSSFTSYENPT
Sequence of Tyrosine-protein kinase ABL2 (Homo sapiens) (P42684 whole entry): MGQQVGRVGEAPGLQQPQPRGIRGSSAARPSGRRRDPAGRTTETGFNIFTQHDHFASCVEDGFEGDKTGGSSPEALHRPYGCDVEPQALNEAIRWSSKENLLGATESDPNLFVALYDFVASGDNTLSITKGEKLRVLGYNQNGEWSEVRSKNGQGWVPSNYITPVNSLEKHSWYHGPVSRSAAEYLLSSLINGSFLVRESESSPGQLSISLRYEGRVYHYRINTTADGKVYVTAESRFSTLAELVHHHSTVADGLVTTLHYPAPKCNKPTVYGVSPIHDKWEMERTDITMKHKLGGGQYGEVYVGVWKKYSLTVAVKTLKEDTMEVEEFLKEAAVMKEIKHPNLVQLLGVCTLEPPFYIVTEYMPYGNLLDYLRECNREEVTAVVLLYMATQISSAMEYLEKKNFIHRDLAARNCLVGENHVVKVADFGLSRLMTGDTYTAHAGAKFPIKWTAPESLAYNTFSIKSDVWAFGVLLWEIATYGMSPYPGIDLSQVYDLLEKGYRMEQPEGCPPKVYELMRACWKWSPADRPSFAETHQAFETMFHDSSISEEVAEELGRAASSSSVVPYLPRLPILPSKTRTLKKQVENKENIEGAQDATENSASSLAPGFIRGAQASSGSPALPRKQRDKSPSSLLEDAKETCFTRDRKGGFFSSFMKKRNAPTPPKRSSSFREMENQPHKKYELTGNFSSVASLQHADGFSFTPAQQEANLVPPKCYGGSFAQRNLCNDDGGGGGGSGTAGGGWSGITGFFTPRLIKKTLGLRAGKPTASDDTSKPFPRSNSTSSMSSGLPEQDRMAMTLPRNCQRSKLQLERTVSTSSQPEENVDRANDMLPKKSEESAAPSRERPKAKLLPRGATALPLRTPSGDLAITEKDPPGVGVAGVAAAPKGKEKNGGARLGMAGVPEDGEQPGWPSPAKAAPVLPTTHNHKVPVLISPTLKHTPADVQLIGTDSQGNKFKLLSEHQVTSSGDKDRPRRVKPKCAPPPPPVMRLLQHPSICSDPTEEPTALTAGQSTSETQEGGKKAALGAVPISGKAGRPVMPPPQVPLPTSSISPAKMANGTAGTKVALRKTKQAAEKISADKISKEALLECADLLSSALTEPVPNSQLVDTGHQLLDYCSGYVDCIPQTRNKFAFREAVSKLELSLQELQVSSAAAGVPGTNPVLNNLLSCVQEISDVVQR
Sequence of Aurora kinase B (Homo sapiens) (Q96GD4 whole entry): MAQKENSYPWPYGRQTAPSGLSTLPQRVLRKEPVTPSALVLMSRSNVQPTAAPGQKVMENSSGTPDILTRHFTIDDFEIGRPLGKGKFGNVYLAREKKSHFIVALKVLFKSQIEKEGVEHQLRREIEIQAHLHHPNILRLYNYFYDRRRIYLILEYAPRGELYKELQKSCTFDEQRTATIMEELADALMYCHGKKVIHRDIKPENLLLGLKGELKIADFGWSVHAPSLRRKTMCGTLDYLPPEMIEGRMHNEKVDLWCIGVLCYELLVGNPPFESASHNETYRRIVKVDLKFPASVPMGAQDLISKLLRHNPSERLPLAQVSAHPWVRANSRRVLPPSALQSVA
Sequence of Tyrosine-protein kinase ABL1 (Homo sapiens) (P00519 whole entry): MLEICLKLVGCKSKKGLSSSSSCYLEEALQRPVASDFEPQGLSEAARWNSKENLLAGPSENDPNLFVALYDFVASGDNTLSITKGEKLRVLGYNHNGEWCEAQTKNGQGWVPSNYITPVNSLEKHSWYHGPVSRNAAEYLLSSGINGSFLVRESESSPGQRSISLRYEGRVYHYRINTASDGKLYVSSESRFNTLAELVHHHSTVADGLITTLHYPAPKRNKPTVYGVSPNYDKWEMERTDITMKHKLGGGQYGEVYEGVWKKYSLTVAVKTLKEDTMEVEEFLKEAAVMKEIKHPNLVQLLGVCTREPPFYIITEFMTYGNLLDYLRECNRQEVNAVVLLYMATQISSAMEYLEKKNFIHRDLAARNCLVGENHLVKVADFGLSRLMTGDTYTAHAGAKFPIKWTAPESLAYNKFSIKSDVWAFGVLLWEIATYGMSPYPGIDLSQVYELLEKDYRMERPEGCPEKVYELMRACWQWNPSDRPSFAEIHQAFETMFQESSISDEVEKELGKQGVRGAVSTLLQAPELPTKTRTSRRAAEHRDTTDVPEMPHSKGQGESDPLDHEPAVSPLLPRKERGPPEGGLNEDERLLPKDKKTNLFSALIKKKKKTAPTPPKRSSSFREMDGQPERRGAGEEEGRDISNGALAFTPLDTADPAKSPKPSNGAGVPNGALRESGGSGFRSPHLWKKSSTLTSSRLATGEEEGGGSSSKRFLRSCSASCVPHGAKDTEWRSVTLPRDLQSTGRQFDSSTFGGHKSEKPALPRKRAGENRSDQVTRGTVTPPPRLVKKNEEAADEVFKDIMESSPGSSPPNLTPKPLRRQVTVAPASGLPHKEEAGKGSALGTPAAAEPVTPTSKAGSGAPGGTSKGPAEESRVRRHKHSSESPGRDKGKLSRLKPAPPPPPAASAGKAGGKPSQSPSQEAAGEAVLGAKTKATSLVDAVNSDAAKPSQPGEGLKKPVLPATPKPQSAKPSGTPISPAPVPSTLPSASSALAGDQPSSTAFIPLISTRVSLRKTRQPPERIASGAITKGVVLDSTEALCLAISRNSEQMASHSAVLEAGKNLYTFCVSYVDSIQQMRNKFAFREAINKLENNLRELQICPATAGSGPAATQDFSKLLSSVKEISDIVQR
Sequence of Tyrosine-protein kinase Blk (Homo sapiens) (P51451 2-505 limits assumed): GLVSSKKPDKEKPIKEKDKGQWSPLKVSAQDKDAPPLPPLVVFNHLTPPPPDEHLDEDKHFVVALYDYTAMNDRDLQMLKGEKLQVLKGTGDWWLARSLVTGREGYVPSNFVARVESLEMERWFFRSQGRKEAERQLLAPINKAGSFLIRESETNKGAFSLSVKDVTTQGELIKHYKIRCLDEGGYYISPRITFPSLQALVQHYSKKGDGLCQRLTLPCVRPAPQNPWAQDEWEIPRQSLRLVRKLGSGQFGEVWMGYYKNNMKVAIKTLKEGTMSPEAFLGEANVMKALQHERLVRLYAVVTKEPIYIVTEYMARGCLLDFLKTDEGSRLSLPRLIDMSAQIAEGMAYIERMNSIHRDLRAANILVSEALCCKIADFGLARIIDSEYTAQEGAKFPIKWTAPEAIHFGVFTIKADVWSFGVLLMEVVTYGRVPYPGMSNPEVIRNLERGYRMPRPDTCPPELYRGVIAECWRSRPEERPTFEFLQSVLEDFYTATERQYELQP

With `N/C(=N\[N+](=O)[O-])N/N=C\c1ccc(-c2cccc([N+](=O)[O-])c2)o1`, the residual activity in experiment [1] was 86%; in experiment [2] it was 96%; in experiment [3], 83%; in experiment [4] it was 80%; in experiment [5], 53%; in experiment [6], 97%. Moreover, the residual activity in experiment [7] came to 88%; in [8], 94%; in experiment [9] it was 93%; in experiment [10], 97%; in [11] it was 96%; in experiment [12], 98%. Besides, the residual activity in [13] turned out to be 89%.
For the compound `COc1ccc2c(c1)/C(=C/c1cnc[nH]1)C(=O)N2`, the residual activity came to 41% in experiment [1]; 47% in experiment [3]; 42% in experiment [14]; 2% in [15]; 21% in [4]; 0% in experiment [5]. For the same compound, the residual activity is 34% in experiment [6]; 4% in [7]; 71% in [11]; 81% in [12]; 22% in experiment [13].
Regarding `O=C1NC(=O)c2c1c1c3ccccc3n3c1c1c2c2ccccc2n1C1CCC3O1`, the residual activity was determined as 60% in [1]; 95% in [14]; 88% in experiment [15]; 2% in experiment [4]; 4% in experiment [5]; 91% in experiment [8]. In addition, the residual activity was determined as 87% in [9], 22% in experiment [16] and 27% in [17].
For the compound `COc1cc2ncnc(Nc3ccc(OCc4ccccc4)cc3)c2cc1OC`, the residual activity in experiment [18] was 101% (inactive); in experiment [1], 92%; in [19], 93%; in experiment [20], 111%; in [2], 103%; in [3] it was 96%. Further, the residual activity was found to be 41% in experiment [14]; 38% in experiment [15]; 6% in experiment [4]; 3% in experiment [5]; 106% in [6]; 58% in experiment [7]. Further, the residual activity was 63% in experiment [8]; 48% in [9]; 30% in [10]; 18% in experiment [11]; 58% in experiment [16]; 43% in [17]. Besides, the results for the residual activity in experiment [12] and in experiment [13] were 44% and 18%, respectively.
On to `CCc1nc(-c2ccc(OC)cc2)[nH]c1-c1ccncc1`, for which the residual activity in experiment [18] is 105% (inactive); in experiment [2] it was 104%; in experiment [3] it was 75%; in [4], 67%; in experiment [5] it was 62%; in experiment [6], 103%. The residual activity in experiment [10] is 110%; in [11], 108%; in experiment [16] it was 100%; in experiment [17], 105%; in experiment [12], 112%; in experiment [13], 79%.
As for `CC(C)[C@H](CO)Nc1nc(Nc2cccc(Cl)c2)c2ncn(C(C)C)c2n1`, the residual activity in [18] is 101% (inactive); in experiment [1], 96%; in experiment [19] it was 62%; in experiment [20], 14%; in experiment [2] it was 22%; in experiment [3], 1%. Moreover, the residual activity in [15] worked out at 72%; in [4], 72%; in experiment [5], 17%; in [6], 96%; in experiment [7] it was 78%; in experiment [8], 90%. The residual activity stood at 31% in [9]; 92% in experiment [11]; 56% in [16]; 17% in [17]; 38% in experiment [12]; 2% in experiment [13].
`COc1ccc2c(c[n+](C)c3c4cc5c(cc4ccc23)OCO5)c1OC`: the residual activity in experiment [19] was 85%; in experiment [20], 97%; in [2] it was 92%; in experiment [3] it was 82%; in experiment [14], 83%; in experiment [15], 75%. Further, the residual activity in experiment [4] came to 130%; in [5] it was 60%; in experiment [7], 90%; in [8], 93%; in [9] it was 44%; in [10] it was 110%. The residual activity came out at 93% in experiment [16] and 90% in experiment [13].
For `COc1cc(OC)c(/C=C2\C(=O)Nc3ccccc32)c(OC)c1`, the residual activity worked out at 90% in experiment [1]; 104% in [19]; 85% in [20]; 123% in experiment [2]; 77% in experiment [3]; 107% in experiment [14]. Further, the residual activity in [15] came out at 107%; in experiment [4] it was 59%; in experiment [5], 48%; in experiment [6], 83%; in [7], 87%; in experiment [8] it was 98%. Further, the residual activity in [9] was found to be 71%; in experiment [10], 104%; in [11], 96%; in experiment [16], 93%; in experiment [17] it was 88%; in experiment [12], 92%. Further, in [13], the residual activity was found to be 81%.
Consider `c1cc(-c2cnn3cc(-c4ccc(OCCN5CCCCC5)cc4)cnc23)ccn1`, for which the residual activity in experiment [1] was 84%; in experiment [19] it was 4%; in experiment [20], -4%; in experiment [2], 12%; in experiment [3] it was 1%; in experiment [14], 64%. Further, the residual activity turned out to be 48% in experiment [15]; 18% in experiment [4]; 2% in [5]; 35% in experiment [6]; 4% in experiment [7]; 76% in [8]. Besides, the residual activity was found to be 24% in experiment [9]; 53% in experiment [10]; 7% in experiment [11]; 69% in experiment [16]; 23% in experiment [17]; 25% in [12]. Besides, the residual activity in [13] was determined as 4%.
